Inconclusive results are not listed. Active and inactive are the calls of the source. Unless noted, calls come from the whole dose curve; as a rule, active = well fitted curve in the direction sought with a large enough effect; inconclusive = small, poorly fitted or top-dose-only effect, or another doubt; inactive = no such curve, though single readings can be large; an effect the other way counts as inactive or inconclusive.
Experiments:
[1] = biological target: Flap endonuclease 1 (Homo sapiens) (UniProt P39748); assay: qHTS Validation Assay for the Inhibitors of Human Flap endonuclease 1 (FEN1) (AID 488816); note: % is set by controls: 0 for no effect and ±100 for the full control effect
Method in brief: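 Steps: add FEN1 (10 nM reagent) or buffer only; pin compounds; hold 15 min at room temperature; start with substrate, 50 nM final; read at 0 and 15 min; correct, normalize and fit a four-parameter Hill curve.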

[2] = biological target: M-phase phosphoprotein 8 (Homo sapiens) (UniProt Q99549); assay: qHTS Validation Assay for Inhibitors for MPP8 Chromodomain Interactions with Methylated Histone Tails (AID 488949); note: nearly all actives have a fitted effect of over 55% in size; note: potency is the fitted concentration of half-maximal effect
Method in brief: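 MPP8 (50 nM) was pre-bound to 50 nM biotinylated H3(1-18)K9me3 peptide in PBS pH 7.4 with 0.01% Tween-20. Compounds were then added for 30 min at room temperature, and complex disruption was read by AlphaScreen with streptavidin donor and nickel-chelate acceptor beads.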

[3] = biological target: Chromobox protein homolog 1 (Homo sapiens) (UniProt P83916); assay: qHTS Validation Assay for Inhibitors of HP1-beta Chromodomain Interactions with Methylated Histone Tails (AID 488953); note: nearly all actives have a fitted effect of over 50% in size; note: potency is the fitted concentration of half-maximal effect
Method in brief: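 AlphaScreen proximity signal from streptavidin donor and nickel chelate acceptor beads (final 10 ug/mL) after 30 min dark incubation. Compounds had 30 min at room temperature with preformed complex of 50 nM HP1-beta and 50 nM b-H3(1-18)K9me3 in PBS pH 7.4 with 0.01% Tween-20.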

[4] = biological target: Methanococcus maripaludis chaperonin (MmCpn) (UniProt Q6LX38); assay: High-Throughput Screening for Modulators of Cytosolic Chaperonin Activity: MmCpn Primary Screen (AID 488978);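 note: 50 nM MmCpn enzyme hydrolysing 30 µM ATP at 37 °C; 0% is about no effect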
Method in brief: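 MmCpn at 50 nM final was preincubated 5 min at RT with compound. ATP was then added at 30 uM final for 10 min at 37 C. ADP formed was detected by Transcreener HTRF (665/590 nm).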

[5] = biological target: Transient receptor potential cation channel subfamily V member 1 (Homo sapiens) (UniProt Q8NER1); assay: HTS Assay for Compounds that Act as Enhancers of the Vanilloid Receptor 1 (AID 488979); note: 0% is about no effect
Method in brief: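 TRPV1-expressing cells loaded with Fluo-8 calcium dye; compounds added and calcium influx read kinetically for 3 min (agonist phase), then capsaicin at EC20 added and read 2 min more for enhancement. Fluorescence ex 480/em 520 nm.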

[6] = biological target: D(1A) dopamine receptor (Homo sapiens) (UniProt P21728); assay: HTS Assay for Allosteric Agonists of the Human D1 Dopamine Receptor: Primary Screen for Agonists (AID 488981); note: 0% is about no effect
Method in brief: (§1)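 Tetracycline-induced HEK293 T-REx cells force-coupled to calcium signalling were incubated overnight at 30 C and dye-loaded at room temperature. Calcium flux over 180 s after compound addition flagged agonists; a further 180 s read after EC20 dopamine flagged potentiators.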

[7] = biological target: D(1A) dopamine receptor (Homo sapiens) (UniProt P21728); assay: HTS Assay for Allosteric Agonists of the Human D1 Dopamine Receptor: Primary Screen for Potentiators (AID 488982); note: 0% is about no effect
Method in brief: as §1

[8] = biological target: D(1A) dopamine receptor (Homo sapiens) (UniProt P21728); assay: HTS Assay for Allosteric Agonists of the Human D1 Dopamine Receptor: Primary Screen for Antagonists (AID 488983);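 note: calcium flux response to an EC80 dopamine challenge measured with no-wash dye; % is set by controls: 0 for no effect and ±100 for the full control effect; nearly all actives have a fitted effect of over 65% in size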
Method in brief: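 Calcium-flux read-out in inducible HEK293 T-REx cells expressing D1, dye-loaded 30–90 min at room temperature. Kinetic reads: 180 s after compound (agonist phase), then 180 s after an EC80 dopamine challenge.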

[9] = biological target: ATPase family AAA domain-containing protein 5 (Homo sapiens) (UniProt Q96QE3); assay: Validation screen for small molecules that inhibit ELG1-dependent DNA repair in human embryonic kidney (HEK293T) cells expressing luciferase-tagged ELG1 (AID 493107); note: nearly all actives have a fitted effect of over 70% in size; note: potency is the fitted concentration of half-maximal effect
Method in brief: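 Luciferase read-out, ONE-Glo, 30 min at room temperature, follows 16 h co-exposure at 37 C of compound and the DNA-damaging agent 5-fluorouridine. Cells: HEK293T with ELG1-luciferase fusion, 2,000 per well, DMSO as vehicle.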

[10] = biological target: Thyrotropin-releasing hormone receptor (Homo sapiens) (UniProt P34981); assay: qHTS for Small Molecule Agonists and Allosteric Enhancers of Human TRH Receptor: Validation Screen for Agonists (AID 493127;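 active = calcium activation more than 3 SD above the typical response in the agonist read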;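 note: intracellular calcium rise by fluo-8 fluorescence before TRH EC20 addition; 0% is about no effect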); conditions: TRH receptor agonist cell assay; at 2 µM; stronger effect = higher value
Method in brief: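 Compound-evoked intracellular calcium release in fluo-8-loaded TRHR cells, read kinetically on FDSS (Ex 480/Em 530, 1 s/cycle) after 23 nL pintool transfer. Agonist phase preceded 10 nM TRH EC20 addition.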

[11] = qHTS for Inhibitors of Cell Surface uPA Generation: Validation Assay (AID 493164);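 note: RAW 264.7 macrophage cells exposed to compound for 18 h; 0% is about no effect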
Method in brief: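 ATP-Lite luminescence read-out: ATP remains high when uPA activity-dependent LF translocation into the cytoplasm is blocked. RAW 264.7 cells, 18 h compound exposure at 37 C; 7-point titration, 2.45 nM to 38.3 uM final.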

[12] = biological target: Galactokinase (Homo sapiens) (UniProt P51570); assay: qHTS Validation Assay for Inhibitors of Human Galactokinase (GALK) (AID 493189); note: 0% is about no effect
Method in brief: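 GALK (5 nM) with 35 uM ATP and 100 uM galactose in HEPES pH 8.0 with MgCl2, NaCl, DTT and BSA. Reaction ran 1 h at room temperature. Residual ATP read by Kinase-Glo Plus luminescence.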

[13] = Validation screen for small molecules that induce DNA re-replication in SW480 colon adenocarcinoma cells (AID 504364); note: 0% is about no effect
Method in brief: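 Image-based DNA content read-out: Hoechst stain 40 min, total nuclear fluorescence intensity (ex 405 nm, em 500-530 nm) after 48 h compound exposure of 250 SW480 cells/well at 37 C, 5% CO2, versus DMSO vehicle.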

[14] = biological target: Peptidyl-prolyl cis-trans isomerase NIMA-interacting 1 (Homo sapiens) (UniProt Q13526); assay: qHTS Validation Assay to Find Inhibitors of Pin1 (AID 504536; active = well fitted inhibition curve with a large enough effect in the polarisation, with a control signal flat, not every such curve was filed as active; the % refers to the polarisation;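 note: 0% = full Pin1 enzyme wells and -100% = no-enzyme wells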)
Method in brief: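 Fluorescence polarization competition: compounds (titration) displace HiFluor-488-labeled Pin1-1b peptide from Pin1 (0.3 uM final) in pH 7.5 HEPES buffer with DTT, 10 min at room temperature; %Activity normalized to no-enzyme wells, curves fitted.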

[15] = biological target: Phosphoglycerate kinase, glycosomal (Trypanosoma brucei brucei) (UniProt P07378); assay: qHTS Validation Assay to Find Inhibitors of Phosphoglycerate Kinase (AID 504547);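 note: control wells lack PGK and mark full inhibition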
Method in brief: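 In TEA buffer (100mM, pH 7.6) containing 5mM MgCl2 and 0.01% Tween-20, the GAPDH-coupled PGK reaction proceeded for 60 minutes at room temperature before a single luminescence reading using Kinase-Glo Plus.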

[16] = biological target: phosphoglycerate mutase (Leishmania major) (UniProt Q4Q090); assay: qHTS Validation Assay to Find Inhibitors of Phosphoglycerate Mutase (AID 504548); note: series mostly up to about 58 µM; % is set by controls: 0 for no effect and ±100 for the full control effect
Method in brief: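 Luminescent end-point read-out via Kinase-GloPlus after a 10-minute development. Reaction: 1.25nM Leishmania major PGAM with substrate and compound, 45 minutes at room temperature in TEA buffer (pH 7.6) with MgCl2 and Tween-20.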

[17] = Inducers of the Endoplasmic Reticulum Stress Response (ERSR) in human glioma: Validation (AID 504836); note: 0% is about no effect
Method in brief: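 Stably transfected U87-MG human glioma cells carrying a GRP78-based luminescent sensor were seeded at 1000 cells/well, pin-dosed with compounds and incubated 16 h. Luciferase reagent was then added, and end-point luminescence was read after 10 min at room temperature.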

[18] = biological target: Ubiquitin carboxyl-terminal hydrolase 1 (Homo sapiens) (UniProt O94782); assay: Inhibitors of USP1/UAF1: Pilot qHTS (AID 504865);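 note: rhodamine fluorescence freed from ubiquitin-rhodamine substrate followed over time; top concentration of the series differs between compounds; % is set by controls: 0 for no effect and ±100 for the full control effect; nearly all actives have a fitted effect of over 35% in size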
Method in brief: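 USP1/UAF1 complex at 1 nM preincubated 15 min at room temperature with compound, then Ub-Rho substrate added at 150 nM final. Fluorescence (480/540 nm) read kinetically in 50 mM HEPES pH 7.8, 0.5 mM EDTA, 1 mM TCEP, 0.1 mg/ml BSA, 0.01% Tween-20.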

[19] = Nrf2 qHTS screen for inhibitors: Validation (AID 493153; active = well fitted inhibition curve with a large enough effect in the main read-out, with a control signal flat, not every such curve was filed as active); conditions: Potency: luciferase luminescence; viability change: measured here: cytotoxicity max response
Method in brief: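 Concentration-response on A549 ARE_Fluc reporter cells exposed 18-24 h at 37 C, 5% CO2. Cytotoxicity read first by CellTiter-Fluor fluorescence (Ex 405/Em 525), then Nrf2 inhibition by BugLite luminescence after 15 min.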

Chain of Methanococcus maripaludis chaperonin (MmCpn) (Q6LX38 1-543): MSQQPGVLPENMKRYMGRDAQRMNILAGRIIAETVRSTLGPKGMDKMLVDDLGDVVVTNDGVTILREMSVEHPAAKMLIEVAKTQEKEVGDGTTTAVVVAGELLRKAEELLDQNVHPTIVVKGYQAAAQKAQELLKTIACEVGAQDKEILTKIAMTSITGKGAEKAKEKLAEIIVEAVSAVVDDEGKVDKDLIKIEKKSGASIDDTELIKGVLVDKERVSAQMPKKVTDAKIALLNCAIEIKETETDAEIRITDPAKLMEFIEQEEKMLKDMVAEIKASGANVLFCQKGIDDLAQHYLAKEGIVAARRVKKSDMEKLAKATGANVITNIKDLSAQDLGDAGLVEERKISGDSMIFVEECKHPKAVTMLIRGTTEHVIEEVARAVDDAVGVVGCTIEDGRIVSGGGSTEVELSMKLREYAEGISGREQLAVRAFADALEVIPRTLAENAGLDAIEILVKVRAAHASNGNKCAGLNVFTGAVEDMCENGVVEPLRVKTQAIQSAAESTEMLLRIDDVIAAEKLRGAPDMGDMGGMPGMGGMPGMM
Chain of phosphoglycerate mutase (Leishmania major) (Q4Q090 1-553): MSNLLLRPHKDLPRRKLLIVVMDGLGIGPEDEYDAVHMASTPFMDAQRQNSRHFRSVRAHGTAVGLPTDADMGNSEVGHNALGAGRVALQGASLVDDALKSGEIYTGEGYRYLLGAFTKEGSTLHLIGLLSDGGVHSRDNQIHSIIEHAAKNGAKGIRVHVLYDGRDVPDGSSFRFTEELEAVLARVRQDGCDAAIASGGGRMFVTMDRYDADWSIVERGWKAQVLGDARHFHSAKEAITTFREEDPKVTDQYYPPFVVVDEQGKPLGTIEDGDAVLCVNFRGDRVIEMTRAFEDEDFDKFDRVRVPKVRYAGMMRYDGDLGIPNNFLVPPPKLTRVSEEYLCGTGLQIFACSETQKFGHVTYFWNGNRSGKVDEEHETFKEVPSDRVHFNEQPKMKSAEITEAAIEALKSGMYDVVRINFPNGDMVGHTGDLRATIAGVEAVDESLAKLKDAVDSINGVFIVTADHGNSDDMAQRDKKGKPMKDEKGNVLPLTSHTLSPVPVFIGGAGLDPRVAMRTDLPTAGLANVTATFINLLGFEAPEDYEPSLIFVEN
Chain of ATPase family AAA domain-containing protein 5 (Homo sapiens) (Q96QE3 whole entry, looked up, the tested form may be a part): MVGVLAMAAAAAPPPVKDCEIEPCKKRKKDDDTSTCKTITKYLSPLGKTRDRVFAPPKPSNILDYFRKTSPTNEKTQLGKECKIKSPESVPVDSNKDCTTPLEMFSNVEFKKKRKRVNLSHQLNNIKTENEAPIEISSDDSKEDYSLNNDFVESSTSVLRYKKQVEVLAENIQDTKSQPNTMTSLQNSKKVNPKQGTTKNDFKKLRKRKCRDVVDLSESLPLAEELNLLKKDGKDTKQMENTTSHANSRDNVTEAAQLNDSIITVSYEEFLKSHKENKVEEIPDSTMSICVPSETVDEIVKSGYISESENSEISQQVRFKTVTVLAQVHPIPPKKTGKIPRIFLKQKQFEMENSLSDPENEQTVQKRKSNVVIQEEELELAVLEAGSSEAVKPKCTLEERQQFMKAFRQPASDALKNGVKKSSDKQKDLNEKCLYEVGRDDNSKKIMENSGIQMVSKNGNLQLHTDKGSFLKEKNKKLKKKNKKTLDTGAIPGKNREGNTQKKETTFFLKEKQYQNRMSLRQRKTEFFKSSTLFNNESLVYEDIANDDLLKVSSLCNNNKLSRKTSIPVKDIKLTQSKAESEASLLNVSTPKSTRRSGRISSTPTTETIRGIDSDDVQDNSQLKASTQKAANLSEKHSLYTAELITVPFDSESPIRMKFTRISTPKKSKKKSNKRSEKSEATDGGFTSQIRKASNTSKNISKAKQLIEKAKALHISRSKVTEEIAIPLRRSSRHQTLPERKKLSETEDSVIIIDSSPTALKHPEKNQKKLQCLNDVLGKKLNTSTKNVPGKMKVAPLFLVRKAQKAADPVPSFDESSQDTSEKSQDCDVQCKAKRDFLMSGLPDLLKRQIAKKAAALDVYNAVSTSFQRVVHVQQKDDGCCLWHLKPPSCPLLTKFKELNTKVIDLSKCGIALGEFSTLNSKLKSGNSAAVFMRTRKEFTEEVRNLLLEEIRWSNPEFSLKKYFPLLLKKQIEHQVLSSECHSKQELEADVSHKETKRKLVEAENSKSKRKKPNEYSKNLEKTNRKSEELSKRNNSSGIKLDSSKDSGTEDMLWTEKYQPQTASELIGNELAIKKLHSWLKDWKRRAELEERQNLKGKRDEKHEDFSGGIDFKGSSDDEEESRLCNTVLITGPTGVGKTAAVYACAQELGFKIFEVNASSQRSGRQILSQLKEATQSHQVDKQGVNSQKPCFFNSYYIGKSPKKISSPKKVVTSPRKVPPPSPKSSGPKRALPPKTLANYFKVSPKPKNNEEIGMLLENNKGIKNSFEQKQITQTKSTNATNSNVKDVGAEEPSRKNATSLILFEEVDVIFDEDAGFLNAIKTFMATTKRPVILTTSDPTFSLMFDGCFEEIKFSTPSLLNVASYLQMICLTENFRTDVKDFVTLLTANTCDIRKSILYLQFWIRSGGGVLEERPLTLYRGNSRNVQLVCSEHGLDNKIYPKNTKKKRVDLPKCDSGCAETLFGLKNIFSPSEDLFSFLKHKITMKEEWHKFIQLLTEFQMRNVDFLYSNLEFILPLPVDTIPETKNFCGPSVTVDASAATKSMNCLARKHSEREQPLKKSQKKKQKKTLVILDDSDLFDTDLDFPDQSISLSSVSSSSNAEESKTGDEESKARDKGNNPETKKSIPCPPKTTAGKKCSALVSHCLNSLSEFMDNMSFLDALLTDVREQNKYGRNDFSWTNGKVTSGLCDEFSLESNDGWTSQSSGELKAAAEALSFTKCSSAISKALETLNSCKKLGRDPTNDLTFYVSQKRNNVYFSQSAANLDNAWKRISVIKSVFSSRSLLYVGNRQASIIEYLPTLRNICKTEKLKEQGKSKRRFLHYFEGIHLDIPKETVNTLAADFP
Chain of Ubiquitin carboxyl-terminal hydrolase 1 (Homo sapiens) (O94782 whole entry, looked up): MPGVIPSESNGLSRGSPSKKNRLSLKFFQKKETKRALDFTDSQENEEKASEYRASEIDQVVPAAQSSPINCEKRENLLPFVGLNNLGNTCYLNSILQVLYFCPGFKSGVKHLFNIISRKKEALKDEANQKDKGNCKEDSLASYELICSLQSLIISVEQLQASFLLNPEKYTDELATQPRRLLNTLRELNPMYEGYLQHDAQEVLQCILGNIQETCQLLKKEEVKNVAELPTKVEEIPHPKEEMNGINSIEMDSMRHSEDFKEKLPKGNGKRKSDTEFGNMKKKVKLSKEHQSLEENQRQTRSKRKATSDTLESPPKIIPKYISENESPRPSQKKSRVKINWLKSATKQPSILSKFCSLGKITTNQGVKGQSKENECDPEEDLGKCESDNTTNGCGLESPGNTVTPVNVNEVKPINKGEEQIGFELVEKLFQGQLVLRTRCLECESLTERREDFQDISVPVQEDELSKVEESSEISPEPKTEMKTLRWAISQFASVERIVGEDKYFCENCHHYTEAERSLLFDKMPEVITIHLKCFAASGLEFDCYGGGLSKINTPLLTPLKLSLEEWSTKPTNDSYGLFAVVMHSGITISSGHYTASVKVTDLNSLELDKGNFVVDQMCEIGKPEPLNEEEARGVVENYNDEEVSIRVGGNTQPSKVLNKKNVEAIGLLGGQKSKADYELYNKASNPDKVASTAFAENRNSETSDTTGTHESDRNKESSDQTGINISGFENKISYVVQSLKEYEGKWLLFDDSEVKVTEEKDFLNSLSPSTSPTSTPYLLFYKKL
Chain of Thyrotropin-releasing hormone receptor (Homo sapiens) (P34981 whole entry, looked up): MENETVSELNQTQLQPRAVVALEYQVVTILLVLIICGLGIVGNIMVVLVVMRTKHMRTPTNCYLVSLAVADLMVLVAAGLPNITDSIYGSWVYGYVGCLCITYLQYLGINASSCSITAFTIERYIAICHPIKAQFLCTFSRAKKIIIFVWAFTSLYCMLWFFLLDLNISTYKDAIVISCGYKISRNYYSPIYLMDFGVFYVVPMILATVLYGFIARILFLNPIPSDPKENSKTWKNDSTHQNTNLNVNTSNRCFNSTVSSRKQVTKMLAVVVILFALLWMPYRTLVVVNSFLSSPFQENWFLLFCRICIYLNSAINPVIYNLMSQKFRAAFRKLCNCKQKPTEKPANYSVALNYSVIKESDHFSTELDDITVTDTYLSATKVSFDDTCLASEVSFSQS
Chain of M-phase phosphoprotein 8 (Homo sapiens) (Q99549 whole entry, looked up): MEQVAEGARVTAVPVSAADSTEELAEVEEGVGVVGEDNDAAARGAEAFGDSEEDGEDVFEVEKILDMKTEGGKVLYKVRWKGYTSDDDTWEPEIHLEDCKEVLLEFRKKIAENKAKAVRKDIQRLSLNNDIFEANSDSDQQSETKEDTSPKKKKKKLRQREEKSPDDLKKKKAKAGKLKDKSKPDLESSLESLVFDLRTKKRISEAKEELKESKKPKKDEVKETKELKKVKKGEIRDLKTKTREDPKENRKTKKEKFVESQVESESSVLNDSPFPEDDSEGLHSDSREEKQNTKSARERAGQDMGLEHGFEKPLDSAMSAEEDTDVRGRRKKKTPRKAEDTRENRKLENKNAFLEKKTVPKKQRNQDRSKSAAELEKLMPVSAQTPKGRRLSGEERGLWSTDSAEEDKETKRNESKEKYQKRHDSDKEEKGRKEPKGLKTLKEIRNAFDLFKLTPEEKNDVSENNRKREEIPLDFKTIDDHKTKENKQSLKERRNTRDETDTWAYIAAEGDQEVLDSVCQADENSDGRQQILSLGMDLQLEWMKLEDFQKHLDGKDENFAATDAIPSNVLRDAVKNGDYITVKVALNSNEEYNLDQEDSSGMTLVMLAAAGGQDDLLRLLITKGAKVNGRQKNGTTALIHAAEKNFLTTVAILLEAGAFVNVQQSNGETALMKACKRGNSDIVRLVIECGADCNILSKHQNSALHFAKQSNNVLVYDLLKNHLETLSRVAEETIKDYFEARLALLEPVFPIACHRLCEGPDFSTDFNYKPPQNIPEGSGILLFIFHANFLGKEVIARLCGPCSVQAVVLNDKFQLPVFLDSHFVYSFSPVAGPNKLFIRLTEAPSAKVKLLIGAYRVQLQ

CCCN1CCC[C@@H]2Cc3nc(N)ncc3C[C@H]21
inactive: Potency [1] | Potency [2] | Potency [3] | outcome [4] | outcome [5] | Potency [6] | Potency [7] | Potency [8] | Potency [9] | activation [10] 0.562% | outcome [11] | outcome [12] | Potency [13] | Potency [14] | Potency [15] | outcome [16] | outcome [17] | Potency [18]

c1ccc2c(c1)OCC(C1=NCCN1)O2 (stereo unspecified)
active: Potency [9] 14.6 µM
inactive: Potency [1] | Potency [2] | Potency [3] | outcome [4] | outcome [5] | Potency [6] | Potency [7] | Potency [8] | activation [10] 1.38% | outcome [11] | outcome [12] | Potency [13] | Potency [14] | Potency [15] | outcome [16] | outcome [17] | Potency [18]

O=c1[nH]c2ccccc2n1C1CCN(CCCC(c2ccc(F)cc2)c2ccc(F)cc2)CC1
inactive: Potency [1] | outcome [4] | outcome [5] | Potency [6] | Potency [7] | outcome [11] | outcome [12] | Potency [13] | Potency [14] | Potency [15] | outcome [16] | outcome [17]
active: Potency [2] 22.4 µM | Potency [3] 35.5 µM | Potency [9] 11.6 µM

CNCC(O)c1ccc(O)cc1 (stereo unspecified)
-6.1%: viability change [19]
inactive: Potency [1] | Potency [2] | Potency [3] | outcome [4] | outcome [5] | Potency [6] | Potency [7] | Potency [8] | Potency [9] | activation [10] 1.12% | Potency [19] | outcome [11] | outcome [12] | Potency [13] | Potency [14] | Potency [15] | outcome [16] | outcome [17] | Potency [18]

NCC1(CC(=O)O)CCCCC1
inactive: Potency [1] | Potency [2] | Potency [3] | outcome [4] | outcome [5] | Potency [6] | Potency [7] | Potency [8] | Potency [9] | activation [10] 1.12% | outcome [11] | outcome [12] | Potency [13] | Potency [14] | Potency [15] | outcome [16] | outcome [17] | Potency [18]

CCCN1CCC[C@@H]2Cc3[nH]ncc3C[C@H]21
inactive: Potency [1] | Potency [2] | Potency [3] | outcome [4] | Potency [6] | Potency [7] | Potency [8] | Potency [9] | outcome [11] | Potency [14] | Potency [15] | outcome [16] | outcome [17] | Potency [18]

NCC(CC(=O)O)c1ccc(Cl)cc1 (stereo unspecified)
inactive: Potency [1] | Potency [2] | Potency [3] | outcome [4] | outcome [5] | Potency [6] | Potency [8] | activation [10] 0.125% | outcome [11] | outcome [12] | Potency [13] | Potency [14] | Potency [15] | outcome [16] | outcome [17] | Potency [18]

O=C1NCN(c2ccccc2)C12CCN(CC1COc3ccccc3O1)CC2 (stereo unspecified)
1.49%: viability change [19]
inactive: Potency [1] | Potency [2] | outcome [4] | outcome [5] | Potency [6] | Potency [7] | Potency [8] | activation [10] 0.562% | Potency [19] | outcome [11] | outcome [12] | Potency [13] | Potency [14] | Potency [15] | outcome [16] | outcome [17] | Potency [18]

COC[C@H]1OC(=O)c2coc3c2[C@@]1(C)C1=C(C3=O)C2CCC(=O)[C@@]2(C)C[C@H]1OC(C)=O (stereo partly specified)
inactive: Potency [1] | Potency [2] | Potency [3] | outcome [4] | outcome [5] | Potency [6] | Potency [7] | Potency [8] | Potency [9] | activation [10] 0.25% | outcome [12] | Potency [13] | Potency [15] | outcome [16] | Potency [18]

Nc1ccncc1
inactive: Potency [1] | Potency [2] | outcome [4] | outcome [5] | Potency [6] | Potency [7] | Potency [8] | Potency [9] | activation [10] 1.19% | outcome [11] | outcome [12] | Potency [13] | Potency [14] | Potency [15] | outcome [16] | outcome [17] | Potency [18]

CC(CCc1ccccc1)NC(C)C(O)c1ccc(O)cc1 (stereo unspecified)
inactive: Potency [1] | Potency [2] | Potency [3] | outcome [4] | Potency [6] | Potency [7] | Potency [9] | Potency [19] | outcome [11] | outcome [12] | Potency [13] | Potency [14] | Potency [15] | outcome [16] | outcome [17] | Potency [18]
-10.8%: viability change [19]

C[C@@H]1O[C@@H](O[C@H]2C[C@@H](O)[C@]3(CO)[C@H]4[C@H](O)C[C@]5(C)[C@@H](C6=CC(=O)OC6)CC[C@]5(O)[C@@H]4CC[C@]3(O)C2)[C@H](O)[C@H](O)[C@H]1O
active: Potency [9] 0.092 µM
inactive: Potency [1] | Potency [2] | Potency [3] | outcome [4] | Potency [6] | Potency [7] | Potency [8] | outcome [11] | Potency [13] | Potency [14] | Potency [15] | outcome [16] | outcome [17] | Potency [18]

Reference: PubChem BioAssay (NCATS)
